Measurements from the supplement of paper PMC6992640.
± gives the standard deviation of the averaged measurements.

Columns and labels:
Experiment in all cases: cell viability (% of vehicle); higher = less cytotoxic
Conditions in all cases: 10 µM; 72 h
HCI01 = system: HCI01 (cells of a triple-negative basal-like breast cancer xenograft)
HCI03 = system: HCI03 (cells of an ER-positive luminal breast cancer xenograft)
HCI09 = system: HCI09 (cells of a triple-negative luminal androgen receptor type breast cancer xenograft)
HCI11 = system: HCI11 (cells of an ER-positive luminal breast cancer xenograft)
HCI13 = system: HCI13 (cells of an ER-positive luminal breast cancer xenograft)
HCI16 = system: HCI16 (cells of a triple-negative basal-like breast cancer xenograft)
UCD52 = system: UCD52 (cells of a triple-negative basal-like breast cancer xenograft)
WHIM2 = system: WHIM2 (cells of a triple-negative basal-like breast cancer xenograft)
WHIM30 = system: WHIM30 (cells of a triple-negative basal-like breast cancer xenograft)
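Also: PDX cells carrying CMV promoter-driven luciferase, viability read as total photon flux per second by IVIS imaging following D-luciferin, vehicle control 0.1% DMSO.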

Work on `CC(C)CN(CC(O)C(Cc1ccccc1)NC(=O)OC1CCOC1)S(=O)(=O)c1ccc(N)cc1` (centres undefined) [Amprenavir (agenerase)] yielded a cell viability (HCI01) of 96.3 ± 11, a cell viability (HCI03) of 99.1 and a cell viability (HCI09) of 85.6 ± 4.6. It also gave a cell viability (HCI11) of 104, a cell viability (HCI13) of 103 ± 7.5 and a cell viability (HCI16) of 115. It also gave a cell viability (UCD52) of 56.8 ± 3.1, a cell viability (WHIM2) of 78.8 ± 8.7 and a cell viability (WHIM30) of 112 ± 25.

For `CC(CCC(=O)O)C1CCC2C3C(O)CC4CC(O)CCC4(C)C3CCC12C` (centres undefined) [Chenodeoxycholic Acid], the cell viability (HCI01) was 114 ± 38, the cell viability (HCI03) was 104 and the cell viability (HCI09) was 66 ± 10. The cell viability (HCI11) was 103, the cell viability (HCI13) was 41.5 ± 4.3 and the cell viability (HCI16) was 102. The cell viability (UCD52) was 97.13 ± 0.54, the cell viability (WHIM2) was 115 ± 23 and the cell viability (WHIM30) was 146 ± 3.2.

In the case of `Nc1ccn(C2CSC(CO)O2)c(=O)n1` (centres undefined) [Lamivudine], the cell viability (HCI01) is reported as 106 ± 17, the cell viability (HCI03) is reported as 130 and the cell viability (HCI09) is reported as 94.9 ± 7.3. The cell viability (HCI11) was 107, the cell viability (HCI13) was 124 ± 7.9 and the cell viability (HCI16) was 95.2. The cell viability (UCD52) was 87.7 ± 6.8, the cell viability (WHIM2) was 94.3 ± 11 and the cell viability (WHIM30) was 84.4 ± 12.

Compound `CO[C@H]1/C=C/O[C@@]2(C)Oc3c(C)c(O)c4c(c3C2=O)C2=NC3(CCN(CC(C)C)CC3)NC2=C(NC(=O)/C(C)=C\C=C\[C@H](C)[C@H](O)[C@@H](C)[C@@H](O)[C@@H](C)[C@H](OC(C)=O)[C@@H]1C)C4=O` [Rifabutin] has a cell viability (HCI01) of 56.1 ± 34, a cell viability (HCI03) of 116 and a cell viability (HCI09) of 57.3 ± 27. The cell viability (HCI11) was 83.2, the cell viability (HCI13) was 113 ± 16 and the cell viability (HCI16) was 121. For the same compound, the cell viability (UCD52) was 81.2 ± 1.8, the cell viability (WHIM2) was 79.1 ± 27 and the cell viability (WHIM30) was 143 ± 7.7.

`CCC1C(O)C2C3CCC(C(C)CCC(=O)O)C3(C)CCC2C2(C)CCC(O)CC12` (centres undefined) [Obeticholic Acid] gave a cell viability (HCI01) of 137 ± 53, a cell viability (HCI03) of 149 and a cell viability (HCI09) of 77.56 ± 0.36. For the same compound, the cell viability (HCI11) was 112, the cell viability (HCI13) was 81.8 ± 14 and the cell viability (HCI16) was 145. It also gave a cell viability (UCD52) of 98.9 ± 10, a cell viability (WHIM2) of 120 ± 1.9 and a cell viability (WHIM30) of 151 ± 2.4.

`CC1(c2nc3c(C(N)=O)cccc3[nH]2)CCCN1` (centres undefined) [ABT-888 (Veliparib)] gave a cell viability (HCI01) of 109 ± 7.5, a cell viability (HCI03) of 120 and a cell viability (HCI09) of 108 ± 5.2. It also gave a cell viability (HCI11) of 100, a cell viability (HCI13) of 86.9 ± 14 and a cell viability (HCI16) of 91.1. It also gave a cell viability (UCD52) of 94.2 ± 2, a cell viability (WHIM2) of 101 ± 14 and a cell viability (WHIM30) of 121 ± 4.2.

`CCOC(=O)C(CCc1ccccc1)NC(C)C(=O)N1C(=O)N(C)CC1C(=O)O.Cl` (centres undefined) [Imidapril HCl] showed a cell viability (HCI01) of 105 ± 8.3, a cell viability (HCI03) of 113 and a cell viability (HCI09) of 99.8 ± 7.1. For the same compound, the cell viability (HCI11) was 102, the cell viability (HCI13) was 126 ± 1.4 and the cell viability (HCI16) was 94.2. It also gave a cell viability (UCD52) of 78 ± 3.8, a cell viability (WHIM2) of 105 ± 3.3 and a cell viability (WHIM30) of 104 ± 10.

`CC(C)(C)NCC(O)c1ccc(O)c(CO)c1.O=S(=O)(O)O` (centres undefined) [Salbutamol Sulfate] gave a cell viability (HCI01) of 103 ± 5.9, a cell viability (HCI03) of 104 and a cell viability (HCI09) of 97.4 ± 19. The cell viability (HCI11) was 90.5, the cell viability (HCI13) was 106 ± 21 and the cell viability (HCI16) was 104. It also gave a cell viability (UCD52) of 85.4 ± 4.9, a cell viability (WHIM2) of 92.9 ± 19 and a cell viability (WHIM30) of 114 ± 6.2.

Work on `Cc1cc(=O)n(-c2ccccc2)n1C` [Antipyrine] yielded a cell viability (HCI01) of 110 ± 15, a cell viability (HCI03) of 131 and a cell viability (HCI09) of 101 ± 10. For the same compound, the cell viability (HCI11) was 103, the cell viability (HCI13) was 88.6 ± 1.1 and the cell viability (HCI16) was 95.9. For the same compound, the cell viability (UCD52) was 98.2 ± 7.5, the cell viability (WHIM2) was 106 ± 30 and the cell viability (WHIM30) was 125 ± 11.

`Cl.N=C(N)N` [Guanidine HCl] gave a cell viability (HCI01) of 77.2 ± 10, a cell viability (HCI03) of 96.3 and a cell viability (HCI09) of 96.5 ± 9.5. For the same compound, the cell viability (HCI11) was 85.6, the cell viability (HCI13) was 125 ± 4.1 and the cell viability (HCI16) was 126. For the same compound, the cell viability (UCD52) was 79.1 ± 8.1, the cell viability (WHIM2) was 97.7 ± 5.6 and the cell viability (WHIM30) was 135 ± 2.3.

`CCOC(=O)C(CCc1ccccc1)NC(C)C(=O)N1C(C(=O)O)CC2CCCC21` (centres undefined) [Ramipril] was tested, and the cell viability (HCI01) was 77.7 ± 49, the cell viability (HCI03) was 129 and the cell viability (HCI09) was 86.7 ± 4.7. The cell viability (HCI11) was 91.6, the cell viability (HCI13) was 115 ± 14 and the cell viability (HCI16) was 106. For the same compound, the cell viability (UCD52) was 87.6 ± 5.9, the cell viability (WHIM2) was 90.8 ± 9.4 and the cell viability (WHIM30) was 99.772 ± 0.035.
